According to PubChem BioAssay (Tox21):
Results filed as inconclusive are left out. Entries that show only a call come without a potency. Active and inactive are the calls of the source. The call rests on the fitted dose curve; in most records, active means well fitted cell-killing curve with a large enough effect in the repeat runs; inconclusive means weak or mixed curves, or effect the other way; inactive means flat fitted curve, though single readings scatter.

test: qHTS RealTime-Glo MT Cell Viability Assay in HEK293 cells - 32 hour (AID 1224868); conditions: RealTime-Glo luminescence; series mostly up to 76.8 µM; further: top concentration of the series differs between compounds; nearly all actives have a fitted effect of over 50% in size
Excerpt: National Center for Advancing Translational Sciences [NCATS]
NIH Chemical Genomics Center [NCGC]
U.S. Environmental Protection Agency [EPA]
National Institutes of Environmental Health Sciences [NIEHS]
National Toxicology Program [NTP]
U.S. Food and Drug Administration [FDA]
Measure of cell viability is critical in the cell-base assay. Analysis of cell viability is necessary for the characterization of cell responses to cytotoxic drugs and environmental stress. A RealTime-Glo MT Cell Viability Assay to monitor cell viability in real time of continues cell culture during 40 hours of compound treatment was used to screen Tox21 10K library compounds in Hek293 cells. The RealTime-Glo MT Cell Viability Assay is a nonlytic, homogeneous, bioluminescent method to measure cell viability in real time using a simple, plate-based method. The assay involves adding NanoLuc luciferase and a cell-permeant prosubstrate to cells in culture. Viable cells reduce the proprietary prosubstrate to generate a substrate for NanoLuc luciferase. This substrate diffuses from cells into the surrounding culture medium, where it is rapidly used by the NanoLuc Enzyme to produce a luminescent signal. The signal correlates with the number of viable cells, making the assay well suited for cytotoxicity studies.
Tox21 Assay Protocol Summary:
The mixture of Hek293 cell suspension and reagents were dispensed at 600cells/6 ul/well in 1536-well tissue culture treated black solid bottom plates using a Multidrop dispenser. After the assay plates were incubated at a 37 C/5% CO2 incubator for 5 hours, 23 nL of compounds dissolved in DMSO, positive and negative controls was transferred to the assay plate by a pintool work station. The plates were incubated at 37 C for 40 hours. The luminescence intensity were measured at 0h, 8h, 16h, 24h, 32h and 40h time points using ViewLux plate reader during compound treatment.

SMILES	Potency
CC(CN)CC(C)(C)CCN (stereo not given)	inactive
COc1ccc(-c2cc(=O)c3c(O)cc(O[C@@H]4O[C@H](CO[C@@H]5O[C@@H](C)[C@H](O)[C@@H](O)[C@H]5O)[C@@H](O)[C@H](O)[C@H]4O)cc3o2)cc1O	inactive
CCOc1cc(NC(C)=O)ccc1C(=O)OC	inactive
Cc1[nH]cnc1-c1ccc(Cl)cc1	inactive
Cc1cc(C(C)(C)C)c(O)c(C)c1CC1=NCCN1	inactive
CC(C)(C)c1cc(CCC(=O)NN)cc(C(C)(C)C)c1O	inactive
COC(=O)[C@@H]1[C@H]2C[C@H]3c4[nH]c5ccccc5c4CCN3C[C@@H]2CC[C@@H]1O	inactive
CC(C)=CCOC(=O)c1ccccc1	inactive
CC(C)CC(C)CC(C)CC(C)COC(=O)c1ccccc1C(=O)OCC(C)CC(C)CC(C)CC(C)C (stereo not given)	inactive
C[Si](C)(C)C	inactive
Cc1ccc2ccc(Cl)cc2n1	inactive
COc1ccc2c(c1)C(=O)N(CCc1ccc(S(=O)(=O)NC(=O)NC3CCCCC3)cc1)C(=O)C2(C)C	inactive
CO[C@@H]1[C@@H](OC(N)=O)[C@@H](O)[C@H](Oc2ccc3c(O)c(NC(=O)c4ccc(O)c(CC=C(C)C)c4)c(=O)oc3c2C)OC1(C)C	inactive
O=S(=O)(O)CCN1CCN(CCO)CC1	inactive
C=Cc1ccccn1	inactive
Cc1cccc2nccnc12	inactive
FC(F)(F)c1ccccc1-n1ccnc1	inactive
COCCOCCOCCOCCOCCO	inactive
NS(=O)(=O)c1ccc(NC(=O)CCC(=O)O)cc1	inactive
CC(=C(CCOC(=O)C(C)C)SSC(CCOC(=O)C(C)C)=C(C)N(C=O)Cc1cnc(C)nc1N)N(C=O)Cc1cnc(C)nc1N	inactive

SMILES	Potency
CC1(C)S[C@@H]2[C@H](N=CN3CCCCCC3)C(=O)N2[C@H]1C(=O)O	inactive
CC(CO)c1ccccc1 (stereo not given)	inactive
CCN1CCc2nc(N)oc2CC1	inactive
Brc1ccc(-c2ccccc2)cc1	inactive
CC(C)CCCCOC(=O)c1ccccc1C(=O)OCCCCC(C)C	inactive
OC[C@H](Cc1cccc(O)c1)[C@H](CO)Cc1cccc(O)c1	inactive
CC(C)C[C@H](NC(=O)CNC(=O)[C@H](Cc1ccc(O)cc1)NC(=O)[C@H](CO)NC(=O)[C@H](Cc1c[nH]c2ccccc12)NC(=O)[C@H](Cc1cnc[nH]1)NC(=O)[C@@H]1CCC(=O)N1)C(=O)N[C@@H](CCCN=C(N)N)C(=O)N1CCC[C@H]1C(=O)NCC(N)=O (stereo in doubt)	inactive
O=C(O)CCSSCCC(=O)O	inactive
C=C(C)C(=O)OCc1ccccc1	inactive
O=C(CS(=O)Cc1ccco1)NC/C=C\COc1cc(CN2CCCCC2)ccn1 (stereo not given)	inactive
C=C(C)C1CCC(C)(O)CC1 (stereo not given)	inactive
CCCOC(OCCC)OCCC	inactive
O=C(NCCN1CCOCC1)c1ccc(Cl)cc1	inactive
Cc1ccc2c(c1)OCC(=O)CO2	inactive
O=C(OCC1(COC(=O)c2cccnc2)CCCC(COC(=O)c2cccnc2)(COC(=O)c2cccnc2)C1O)c1cccnc1	inactive
CCCCCCCCCCl	inactive
O=C(c1ccc(O)cc1)c1ccc(O)c(O)c1O	inactive
CC[C@H](C)C(=O)O[C@H]1C[C@H](O)C=C2C=C[C@H](C)[C@H](CC[C@@H](O)C[C@@H](O)CC(=O)O)[C@H]21	inactive
CC(=O)NCc1c(I)c(NC(C)=O)c(I)c(C(=O)O)c1I	inactive
CCC(CC)CO	inactive
